Data: PubChem BioAssay

Molecular target: Focal adhesion kinase 1 (Homo sapiens) (UniProt Q05397)
Experiment: small-molecule microarray binders of FAK, primary screen, biochemical, 635/667 nm fluorescence, BSA, DTT (AID 1130);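 further: composite of spot emission at 667 nm and signal to noise over triplicate slides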
Conditions: PTK2 binding, 635 nm fluorescence, higher = more signal

Focal adhesion kinase 1 (Homo sapiens), sequence (Q05397 whole entry, looked up): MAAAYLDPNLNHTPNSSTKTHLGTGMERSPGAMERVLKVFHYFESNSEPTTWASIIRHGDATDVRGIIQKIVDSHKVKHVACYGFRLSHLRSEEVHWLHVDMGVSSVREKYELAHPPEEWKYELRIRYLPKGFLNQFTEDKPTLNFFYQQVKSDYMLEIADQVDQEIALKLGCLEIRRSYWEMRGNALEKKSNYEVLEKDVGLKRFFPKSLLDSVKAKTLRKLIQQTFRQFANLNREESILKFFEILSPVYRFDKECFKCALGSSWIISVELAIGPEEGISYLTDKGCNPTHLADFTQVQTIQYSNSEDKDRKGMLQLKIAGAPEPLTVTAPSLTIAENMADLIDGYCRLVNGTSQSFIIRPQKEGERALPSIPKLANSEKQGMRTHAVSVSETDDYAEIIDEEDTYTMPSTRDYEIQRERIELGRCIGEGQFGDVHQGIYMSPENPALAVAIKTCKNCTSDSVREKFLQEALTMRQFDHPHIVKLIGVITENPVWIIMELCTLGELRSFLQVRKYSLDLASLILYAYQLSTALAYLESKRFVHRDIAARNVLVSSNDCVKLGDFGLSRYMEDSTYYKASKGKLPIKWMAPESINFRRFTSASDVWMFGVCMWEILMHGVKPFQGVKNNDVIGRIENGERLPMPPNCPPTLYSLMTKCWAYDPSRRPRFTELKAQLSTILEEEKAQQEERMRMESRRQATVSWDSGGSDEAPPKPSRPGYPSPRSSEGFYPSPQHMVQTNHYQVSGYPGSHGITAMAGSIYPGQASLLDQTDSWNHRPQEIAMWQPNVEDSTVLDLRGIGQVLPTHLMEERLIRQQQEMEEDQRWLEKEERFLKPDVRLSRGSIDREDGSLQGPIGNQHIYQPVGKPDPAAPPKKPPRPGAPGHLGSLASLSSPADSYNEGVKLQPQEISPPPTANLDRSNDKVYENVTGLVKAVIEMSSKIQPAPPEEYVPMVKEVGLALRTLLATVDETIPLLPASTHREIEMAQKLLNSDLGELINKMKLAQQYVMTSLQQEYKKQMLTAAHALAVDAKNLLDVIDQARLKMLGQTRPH

Structure (SMILES)	composite z-score
COCCOC(=O)N1C(=O)[C@@]2(c3cc(C#CCC(C(=O)OC)C(=O)OC)ccc31)[C@H](C(N)=O)[C@H]1C(=O)O[C@H](c3ccccc3)[C@H](c3ccccc3)N1[C@@H]2c1ccc(O)cc1	0.601
COc1cc(OC)c(C(O)C2C=CC3C(=O)N(c4ccccc4)C(=O)C3N2Nc2ccc(C(C)C)cc2)cc1Br (stereo not given)	0.441
C#CCN1[C@@H](Cc2ccccc2)C(=O)O[C@H](Cc2ccccc2)[C@@H]1/C=C/C1CC1	0.0423
CN(C)CCCNC(=O)[C@@H]1c2ccccc2C(=O)N(Cc2ccccc2C(F)(F)F)[C@H]1c1ccc(CO)cc1	-0.142
COc1ccc([Si](C)(C)[C@H]2[C@H](CCO)O[C@@]3(C(=O)N(Cc4ccc(NC(=O)[C@H](C)O)cc4)c4ccccc43)[C@@H]2C)cc1	0.382
CCOC(=O)C[C@H]1[C@H](OC(=O)c2ccccc2-c2ccccc2)[C@@H](NC(=O)c2ccc3ccccc3c2)c2cc(OCCCO)ccc2N1C(=O)Cc1ccc(OC)cc1	0.0564
COCCCN1C(=O)[C@@]2(c3ccc([N+](=O)[O-])cc3)CC(=O)N(CC34CC5CC(CC(C5)C3)C4)[C@@H]2c2ccc(CO)cc21	-0.102
C=C1C(=O)C=C2CN(C(=O)c3ccccc3)[C@@](Cc3ccc(OC)cc3)(C(=O)OC)[C@@H]12	0.408
C=CCNC(=O)[C@H]1[C@@H]2C(=O)O[C@@H](c3ccccc3)[C@@H](c3ccccc3)N2[C@@H](c2ccc(OCCO)cc2)[C@]12C(=O)Nc1ccccc12	0.624
COCCOC(=O)N1C(=O)[C@@]2(c3ccccc31)[C@H](c1ccc(O)cc1)N1[C@H](c3ccccc3)[C@H](c3ccccc3)OC(=O)[C@H]1[C@@H]2C(=O)N1CCCCCCC1	0.791
